Reference: PubChem BioAssay (EPA / NIEHS)
Where “and” joins values, the source holds several entries; their conditions need not be identical. Identical values can stand only once. Inconclusive results are not listed. The source holds several records for some structures; these can differ, active in one and inactive in another. Calls of active or inactive are those of the source. The calls were made as follows: active = hit-call score of the fitted dose curve at least 0.9, where 1 is the maximum; inconclusive = response in the unintended direction; inactive = score below 0.9.

Test system: not listed separately
Assay: ACEA_ER_AUC_viability: ACEA Biosciences xCELLigence Real-Time Cell Analysis on Estrogen Receptor Agonism for Viability (AID 2283782);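 also: continuous compound exposure with impedance area under curve over 80 h; hit means loss of impedance signal meaning reduced cell growth or viability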
Procedure, shortened: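 T-47D human breast cells in phenol red-free RPMI1640 with 10% charcoal-stripped FBS were dosed with an 8-point 1:4 dilution series from 100 uM top final concentration, in duplicate. Impedance-based growth was followed for 80 h; AUC analysed versus DMSO.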
In the case of `O=C(O)C(F)(F)C(F)(F)C(F)(F)C(F)(F)C(F)(F)C(F)(F)C(F)(F)C(F)(F)C(F)(F)C(F)(F)C(F)(F)C(F)(F)C(F)(F)F`, the AC50 is reported as 2.91 µM (active).
For `CC(=O)Nc1ccc(N=Nc2cc(C)ccc2O)cc1`, the outcome was “inactive”.
With `O=C(Cl)C(F)(F)C(F)(F)C(F)(F)C(F)(F)C(F)(F)C(F)(F)C(F)(F)C(F)(F)F` the AC50 was 127 µM (active).
In the case of `FC(F)(F)C(F)(F)C(F)(F)CI`, the outcome is reported as “inactive”.
For `Cc1ccc(S(=O)(=O)OCC(F)(F)C(F)(F)C(F)(F)C(F)(F)C(F)(F)C(F)F)cc1`, the AC50 was 0.00308 µM (active).
With `FC(F)(F)C(F)(F)C(F)(F)C(F)(F)C(F)(F)C(F)(F)C(F)(F)I` the outcome was “inactive”.
In the case of `O=C(OCCOCCOCCOC(=O)c1ccccc1)c1ccccc1`, the outcome is reported as “inactive”.
In the case of `N=C(N)C(F)(F)C(F)(F)C(F)(F)C(F)(F)C(F)(F)C(F)(F)C(F)(F)F`, the AC50 is reported as 75 µM (active).
With `CC(C)(C)c1ccc(OC2CCCCC2O)cc1` (stereo not given) the outcome was “inactive”.
For `CCCCC(CC)COP(=O)(O)OCC(CC)CCCC` (stereo not given), the AC50 was 79.2 µM (active).
For `O=S(=O)(OCC(F)F)C(F)(F)F`, the outcome was “inactive”.
In the case of `C=CC(F)(F)C(F)(F)C(F)(F)C(F)(F)C(F)(F)C(F)(F)C(F)(F)C(F)(F)C=C`, the outcome is reported as “inactive”.
For `O=C(O)C(F)(F)C(F)(F)C(F)(F)C(F)(F)C(F)(F)C(F)(F)C(F)(F)C(F)(F)Cl`, the AC50 was 119 µM (active).
With `C=C(C)C(=O)OCC(F)(F)C(F)(F)C(F)(F)C(F)(F)C(F)(F)C(F)(F)C(F)(F)F` the outcome was “inactive”.
With `CC/C=C\CCOC(C)=O` the outcome was “inactive”.
With `CCc1ccc(C(c2ccc(CC)cc2)C(Cl)Cl)cc1` the outcome was “inactive”.
For `O=C(O)C(F)(OC(F)(F)C(F)(OC(F)(F)C(F)(F)C(F)(F)F)C(F)(F)F)C(F)(F)F` (stereo not given), the outcome was “inactive”.
For `FC(F)(I)C(F)(F)C(F)(F)C(F)(F)I`, the AC50 was 129 µM (active).
In the case of `C=C(C)C(=O)OCC(F)(F)C(F)(F)C(F)(F)F`, the outcome is reported as “inactive”.
With `CC(C)OC(=O)c1ccccc1C(=O)OC(C)C` the outcome was “inactive”.
In the case of `CCCCCCOC(=O)c1ccccc1O`, the outcome is reported as “inactive”.
With `C=CC(=O)OCC(F)(F)C(F)(F)C(F)(F)C(F)(F)C(F)(F)C(F)(F)C(F)(F)F` the outcome was “inactive”.
With `OCC(F)(F)C(F)(F)C(F)(F)C(F)(F)C(F)(F)C(F)F` the outcome was “inactive”.
For `Nc1ccc(S(=O)(=O)Nc2nccs2)cc1`, the AC50 was 26 µM (active) and the outcome was “inactive”.
With `Cc1cccc(N(C)C)c1` the AC50 was 25.6 µM (active).
With `CCCCCCCCCCCCCCCC[N+](C)(C)Cc1ccccc1` the AC50 was 3.4 µM (active).
In the case of `CCc1c(Br)c(Br)c(Br)c(Br)c1Br`, the outcome is reported as “inactive”.
With `FC(F)(F)C(F)(F)C(F)(F)C(F)(F)C(F)(F)C(F)(F)C(F)(F)C(F)(F)CCS` the outcome was “inactive”.
For `CCCCOCCOCCOC(=O)CCCCC(=O)OCCOCCOCCCC`, the outcome was “inactive”.
With `OC[C@@H](O)[C@@H](O)[C@H](O)[C@@H](O)CO` the outcome was “inactive”.
In the case of `OCC(F)(F)C(F)(F)C(F)(F)C(F)F`, the outcome is reported as “inactive”.
For `FC1CC(F)(F)C(F)(F)C1(F)F` (stereo not given), the outcome was “inactive”.

Biological target: AR (gene 367) (UniProt P10275)
Sequence (P10275 whole entry, looked up): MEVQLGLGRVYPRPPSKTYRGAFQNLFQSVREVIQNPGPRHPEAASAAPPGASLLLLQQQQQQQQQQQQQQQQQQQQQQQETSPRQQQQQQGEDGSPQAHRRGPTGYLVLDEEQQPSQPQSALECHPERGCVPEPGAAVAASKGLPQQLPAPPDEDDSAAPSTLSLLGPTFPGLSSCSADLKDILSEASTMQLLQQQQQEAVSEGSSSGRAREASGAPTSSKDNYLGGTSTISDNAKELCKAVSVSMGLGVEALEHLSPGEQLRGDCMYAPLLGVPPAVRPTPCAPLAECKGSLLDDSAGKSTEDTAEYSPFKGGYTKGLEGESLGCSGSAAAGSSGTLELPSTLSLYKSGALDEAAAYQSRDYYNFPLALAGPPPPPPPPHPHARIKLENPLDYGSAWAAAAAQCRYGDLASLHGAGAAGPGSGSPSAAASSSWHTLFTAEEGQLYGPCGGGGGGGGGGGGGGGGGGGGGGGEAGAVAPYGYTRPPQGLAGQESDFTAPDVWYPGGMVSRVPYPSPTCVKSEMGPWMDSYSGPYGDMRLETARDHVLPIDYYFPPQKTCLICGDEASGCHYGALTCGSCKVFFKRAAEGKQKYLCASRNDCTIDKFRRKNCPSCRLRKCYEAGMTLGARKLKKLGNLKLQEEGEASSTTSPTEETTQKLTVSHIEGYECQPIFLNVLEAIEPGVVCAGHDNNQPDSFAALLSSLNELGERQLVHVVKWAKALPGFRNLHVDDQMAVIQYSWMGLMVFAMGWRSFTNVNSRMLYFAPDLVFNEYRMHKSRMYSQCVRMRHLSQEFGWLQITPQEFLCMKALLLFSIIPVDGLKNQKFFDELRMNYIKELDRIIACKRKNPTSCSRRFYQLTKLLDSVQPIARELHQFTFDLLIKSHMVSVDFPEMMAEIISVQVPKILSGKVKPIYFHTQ
Assay: ACEA_AR_agonist_80hr: ACEA Biosciences xCELLigence Real-Time Cell Analysis on Androgen Receptor Agonism for Proliferation (AID 2283783);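 also: hits increase impedance growth signal above DMSO baseline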
Experimental: ACEA_AR_agonist is a cell-based, single-readout assay that uses 22Rv1, a human prostate cancer cell line, with measurements taken at 80 hours after chemical dosing in a 384-well plate, although TO5 and TO6 (mc0.srcf) used a 96-well plate. Differences in plate size can be ignored given data normalization.ACEA_AR_agonist_80hr is one of two assay component(s) measured or calculated from the ACEA_AR assay. It is designed to make measurements of real-time cell-growth kinetics, a form of growth reporter, as detected with electrical impedance signals by Real-Time Cell Electrode Sensor (RT-CES) technology.Data from the assay component ACEA_AR_agonist_80hr was analyzed in the positive analysis fitting direction relative to DMSO as the negative control and baseline of activity. Using a type of growth reporter, measures of the cells for gain-of-signal activity can be used to understand the signaling at the pathway-level as they relate to the geneAR Furthermore, this assay endpoint can be referred to as a primary readout, because this assay has produced multiple assay endpoints where this one serves a signaling function. To generalize the intended target to other relatable targets, this assay endpoint is annotated to the nuclear receptor intended target family, where the subfamily is steroidal.
The xCELLigence system Multi-E-Plate stations were used to measure the time-dependent response to chemicals. Each compound was tested in an eight-point, 1:4 serial dilution series starting at a maximum final concentration of 100 uM. A maximum starting concentration of 0.5% DMSO was present in the 100 uM chemical samples and was diluted along with the test article dilution series. The screen was performed in biological duplicate using two separate, 96-well, E-Plates 96 for each dilution series (n = 2). Positive controls (MG132 and testosterone) and a negative control (assay media) were tested in quadruplicate on each testing plate. […] Cellular responses were then recorded once every 5 min for the first 5 h, and once every hour for an additional 100 h.
For `CCCCCCC(C)OC(=O)CCCCC(=O)OC(C)CCCCCC` (stereo not given), the outcome was “inactive”.
With `CNC(=S)NC` the outcome was “inactive”.
In the case of `CN(C)Cc1ccccc1O`, the outcome is reported as “inactive”.

Biological target: AR (gene 367) (UniProt P10275)
Assay: ACEA_AR_antagonist_80hr: ACEA Biosciences xCELLigence Real-Time Cell Analysis on Androgen Receptor Antagonism for Proliferation (AID 2283787);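 also: hits lower the impedance growth signal relative to DMSO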
Procedure, shortened: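 Impedance readout (RT-CES), 80 h post-dose; loss-of-signal vs DMSO baseline. 22Rv1 cells in assay medium. Compounds: 8-pt 1:4 series, max 100 uM final, up to 0.5% DMSO; n = 2.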
For `CCCCCCC(C)OC(=O)CCCCC(=O)OC(C)CCCCCC` (stereo not given), the outcome was “inactive”.
With `CNC(=S)NC` the outcome was “inactive”.
In the case of `CN(C)Cc1ccccc1O`, the outcome is reported as “inactive”.
In the case of `CCCCCCOC(=O)c1ccccc1O`, the outcome is reported as “inactive”.

Test system: not listed separately
Assay: ATG_M_06_XSP2: Attagene TRANS-FACTORIAL Multi-Species (XSP2) HepG2 Assay for M06 Transcription Factor (Internal Marker) (AID 2283811);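 also: internal background marker reporter mRNA measured by RT-PCR and capillary electrophoresis; hits are increases in signal above the DMSO baseline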
Procedure, shortened: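 HepG2 cells transiently transfected with GAL4-UAS multi-reporter constructs, dosed 24 h with 3 nM 6-alpha-fluorotestosterone plus 1.5 nM norgestrel present to stimulate androgen receptor. Reporter mRNA quantified by RT-PCR, 6-FAM labelling, HpaI digestion and capillary electrophoresis; gain-of-signal fitted versus DMSO baseline.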
In the case of `c1ccc(B(c2ccccc2)c2ccccc2)cc1`, the outcome is reported as “inactive”.
With `O=C(OCCOCCOCCOC(=O)c1ccccc1)c1ccccc1` the outcome was “inactive”.
For `C#C[C@]1(O)CC[C@H]2[C@@H]3CCc4cc(OC)ccc4[C@H]3CC[C@@]21C`, the outcome was “inactive”.

Test system: turtle Estrogen Receptor (ERa), gene 101933533
Assay: ATG_trERa_XSP2: Attagene TRANS-FACTORIAL Multi-Species (XSP2) HepG2 Assay for turtle Estrogen Receptor (ERa) (AID 2283812);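 also: human HepG2 liver cells transiently expressing turtle ERa-Gal4 chimeric receptor; actives raise reporter signal above DMSO so AC50 reflects agonist activity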
Procedure, shortened: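 HepG2 cells transiently transfected with GAL4-UAS reporter units expressing turtle ERa-Gal4 chimera. Reporter mRNA measured after 24 h dosing by RT-PCR, fluorescent labelling and capillary electrophoresis; gain of signal fitted versus DMSO.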
For `c1ccc(B(c2ccccc2)c2ccccc2)cc1`, the AC50 was 4.9 µM (active) and 7.88 µM (active).
In the case of `O=C(OCCOCCOCCOC(=O)c1ccccc1)c1ccccc1`, the outcome is reported as “inactive”.
With `C#C[C@]1(O)CC[C@H]2[C@@H]3CCc4cc(OC)ccc4[C@H]3CC[C@@]21C` the AC50 was 0.21 nM (active) and 0.082 nM (active).

Biological target: zebrafish Estrogen Receptor (ER1), esr1 (gene 259252) (UniProt P57717)
Sequence (P57717 whole entry, looked up): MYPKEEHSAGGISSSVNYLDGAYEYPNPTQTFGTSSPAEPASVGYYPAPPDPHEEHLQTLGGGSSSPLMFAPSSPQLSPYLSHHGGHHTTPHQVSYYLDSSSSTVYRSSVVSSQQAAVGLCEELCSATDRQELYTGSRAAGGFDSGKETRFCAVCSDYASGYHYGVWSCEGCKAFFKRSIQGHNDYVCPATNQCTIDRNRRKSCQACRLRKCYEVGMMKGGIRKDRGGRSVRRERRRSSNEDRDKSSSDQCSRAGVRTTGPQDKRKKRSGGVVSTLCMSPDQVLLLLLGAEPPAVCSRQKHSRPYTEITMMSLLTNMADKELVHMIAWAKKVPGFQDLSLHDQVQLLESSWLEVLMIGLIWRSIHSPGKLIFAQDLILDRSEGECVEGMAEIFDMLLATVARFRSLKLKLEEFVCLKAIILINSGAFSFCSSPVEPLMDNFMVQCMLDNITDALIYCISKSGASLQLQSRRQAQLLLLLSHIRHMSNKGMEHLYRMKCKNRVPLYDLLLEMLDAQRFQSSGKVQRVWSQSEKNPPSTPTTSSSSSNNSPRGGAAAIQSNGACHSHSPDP
Assay: ATG_zfER1_XSP2: Attagene TRANS-FACTORIAL Multi-Species (XSP2) HepG2 Assay for zebrafish Estrogen Receptor (ER1) (AID 2283816)
Procedure, shortened: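 HepG2 cells transiently transfected with a GAL4-UAS reporter and a chimeric zebrafish ER1-Gal4 construct, dosed 24 h. Reporter mRNA quantified by RT-PCR, labelling, HpaI digestion and capillary electrophoresis, relative to DMSO.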
With `c1ccc(B(c2ccccc2)c2ccccc2)cc1` the AC50 was 59.7 µM (active) and 22 µM (active).
For `O=C(OCCOCCOCCOC(=O)c1ccccc1)c1ccccc1`, the outcome was “inactive”.
With `C#C[C@]1(O)CC[C@H]2[C@@H]3CCc4cc(OC)ccc4[C@H]3CC[C@@]21C` the AC50 was 10.2 nM (active) and 3.1 nM (active).

Biological target: chicken Estrogen Receptor (ERa), ESR1 (gene 396099) (UniProt P06212)
Sequence (P06212 whole entry, looked up): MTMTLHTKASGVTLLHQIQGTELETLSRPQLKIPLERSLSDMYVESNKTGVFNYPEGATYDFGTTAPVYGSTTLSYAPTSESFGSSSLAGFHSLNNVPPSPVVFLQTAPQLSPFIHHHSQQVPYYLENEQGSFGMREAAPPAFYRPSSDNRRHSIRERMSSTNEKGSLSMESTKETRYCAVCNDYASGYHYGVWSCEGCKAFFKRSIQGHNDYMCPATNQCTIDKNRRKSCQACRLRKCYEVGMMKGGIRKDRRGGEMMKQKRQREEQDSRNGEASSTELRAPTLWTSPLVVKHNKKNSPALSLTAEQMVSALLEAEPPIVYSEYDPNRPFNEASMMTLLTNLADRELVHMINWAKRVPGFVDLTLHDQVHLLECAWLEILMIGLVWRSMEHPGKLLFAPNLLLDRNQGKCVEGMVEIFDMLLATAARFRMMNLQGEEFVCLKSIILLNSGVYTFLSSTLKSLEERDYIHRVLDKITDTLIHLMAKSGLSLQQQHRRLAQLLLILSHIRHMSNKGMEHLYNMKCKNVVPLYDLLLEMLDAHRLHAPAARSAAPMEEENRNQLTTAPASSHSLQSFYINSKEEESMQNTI
Assay: ATG_chERa_XSP2: Attagene TRANS-FACTORIAL Multi-Species (XSP2) HepG2 Assay for chicken Estrogen Receptor (ERa) (AID 2283817);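 also: actives raise reporter signal above DMSO so AC50 reflects ER activation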
Procedure, shortened: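 HepG2 cells transiently transfected with multiplexed GAL4-UAS reporter units expressing chimeric chicken ERa-Gal4; 24 h compound exposure. Reporter mRNA measured by RT-PCR with 6-FAM labelling, HpaI digestion and capillary electrophoresis; gain-of-signal fitted versus DMSO.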
For `c1ccc(B(c2ccccc2)c2ccccc2)cc1`, the AC50 was 5.78 µM (active) and 3.86 µM (active).
In the case of `O=C(OCCOCCOCCOC(=O)c1ccccc1)c1ccccc1`, the outcome is reported as “inactive”.
For `C#C[C@]1(O)CC[C@H]2[C@@H]3CCc4cc(OC)ccc4[C@H]3CC[C@@]21C`, the AC50 was 0.189 nM (active) and 0.519 nM (active).

Test system: frog Estrogen Receptor (ER), gene 398734
Assay: ATG_frER1_XSP2: Attagene TRANS-FACTORIAL Multi-Species (XSP2) HepG2 Assay for frog Estrogen Receptor (ER) (AID 2283821);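 also: hits raise reporter mRNA above DMSO baseline so potency means agonist or activator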
Procedure, shortened: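 HepG2, transient MRTU transfection, chimeric NR-GAL4/UAS reporters; 24 h compound exposure, 24-well. Readout: reporter mRNA via RT-PCR + capillary electrophoresis, fluorescence. Positive fit vs DMSO baseline.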
With `c1ccc(B(c2ccccc2)c2ccccc2)cc1` the AC50 was 7.06 µM (active) and 7.56 µM (active).
With `O=C(OCCOCCOCCOC(=O)c1ccccc1)c1ccccc1` the outcome was “inactive”.
In the case of `C#C[C@]1(O)CC[C@H]2[C@@H]3CCc4cc(OC)ccc4[C@H]3CC[C@@]21C`, the AC50 is reported as 0.598 nM (active) and 0.0823 nM (active).
